High-throughput results: PubChem, several laboratories
CYP2C9 activ: human CYP2C9 activators, primary screen, biochemical, luminescence | recombinant CYP2C9, luciferin-H conversion; hits give high values; factor 1 = untreated enzyme, 0 = blocked | Cytochrome P450 2C9 (Homo sapiens), P11712 | actives 1.4% (n = 96,000) | activation factor at 5 µM;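 active = activation factor of 2 or more for CYP2C9 at a 5 µM dose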;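 also: 0 = sulfaphenazole-blocked wells and 1 = vehicle-only wells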
Target sequence (P11712 whole entry, looked up): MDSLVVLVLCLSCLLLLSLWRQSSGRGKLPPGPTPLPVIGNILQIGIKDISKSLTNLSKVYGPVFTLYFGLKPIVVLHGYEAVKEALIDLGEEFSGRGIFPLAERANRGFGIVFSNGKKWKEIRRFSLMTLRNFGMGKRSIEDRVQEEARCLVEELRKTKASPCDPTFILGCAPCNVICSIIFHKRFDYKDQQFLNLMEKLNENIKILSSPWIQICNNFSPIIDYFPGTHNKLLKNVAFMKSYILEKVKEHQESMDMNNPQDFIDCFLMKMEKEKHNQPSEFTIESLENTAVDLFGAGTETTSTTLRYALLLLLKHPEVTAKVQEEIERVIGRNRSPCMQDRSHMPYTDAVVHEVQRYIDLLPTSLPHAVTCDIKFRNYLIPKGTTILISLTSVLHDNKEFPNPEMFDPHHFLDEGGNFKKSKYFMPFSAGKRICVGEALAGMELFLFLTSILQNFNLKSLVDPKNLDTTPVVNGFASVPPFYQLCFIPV
PostGolgi yeast: phenotypic screen on post-Golgi transport, primary screen; post-Golgi transport phenotypic cell assay; inhibition, % at 10 µM; actives 0.9% (n = 98,000);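 also: yeast cells grown in 1536-well plates; yeast grown about 18 h at 30C before absorbance read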
CYP2C9 inhib: blockers of cytochrome P450 2C9 activity – biochemical, luminescence, ADME assay, primary screen; actives 20% (n = 96,000); CYP2C9 Supersomes, luciferin-H conversion; inhibition, % at 5 µM; P11712;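 active = blocking of liver enzyme CYP2C9 beyond about 50% at 5 µM, limit read from the data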
CYP2C19 inh: blockers of cytochrome P450 2C19 activity – biochemical, luminescence, ADME assay, primary screen; CYP2C19 Supersomes, luciferin-H EGE luminescence, 30 min; P33261; inhibition, % at 5 µM; actives 21% (n = 96,000); AID 778, 2007;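 active = CYP2C19 inhibition above a set limit at 5 µM in the primary screen, cut at about 50% in these data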;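 also: plate controls were negative control wells for no effect and 2.5 mM tranylcypromine positive control for full effect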
PostGolgi ctrl: growth inhibition of yeast control strain, primary screen, counter-screen for post-Golgi transport modulator project; efflux-deficient yeast background strain, growth absorbance A615, 16 h; inhibition, % at 10 µM; actives 5% (n = 98,000)
CYP2C19 activ: human CYP2C19 activators, primary screen, biochemical, luminescence. Cytochrome P450 2C19 (Homo sapiens), P33261. recombinant CYP2C19, luciferin-H EGE luminescence; hits give high values; 0 = fully inhibited enzyme, 1 = untreated enzyme. activation factor at 5 µM. 96,000 tested, under 10 active. AID 1025, 2008;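 active = activation factor of at least 2 at 5 µM in the primary screen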;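 also: 0 = wells with 2.5 mM tranylcypromine and 1 = vehicle-only wells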
* marks the source's active call; other numbers are inactive results; . = no result given. In the library only some 32% were active in any assay of this set; here they are far more common. Rule as the data show it, unless noted: active = inhibition above about 30%; inactive = the rest.

SMILES	CYP2C9 activ	PostGolgi yeast	CYP2C9 inhib	CYP2C19 inh	PostGolgi ctrl	CYP2C19 activ
O=C(NCCNc1ccc([N+](=O)[O-])cc1)c1ccccc1Br	0.6	0	44	41	0	0.6
N#C/C(=C/c1ccc2c(c1)OCO2)C(=O)NCCc1c[nH]c2ccccc12	0.7	8	34	24	36*	0.8
O=S(=O)(/C=C/c1ccccc1)N1CCN(c2ccccc2)CC1	1.1	3	-13	30	-8	0.7
Cc1cc(C)c2nc(N)sc2c1	0.7	18	32	68*	12	0.3
Nc1nonc1-c1noc(-c2ccccc2Br)n1	1	2	0	67*	14	0.3
O=C(O)CCn1c(C(=O)O)cc2sccc21	1	2	-1	3	-6	1
N#CC1=C(C2CC2)CC(c2ccccc2)C(C#N)=C1N (stereo not given)	0.9	4	7	57*	25	0.4
CC(C)Sc1oc(-c2ccco2)nc1S(=O)(=O)c1ccccc1	.	-6	.	.	41*	.
